# TDP1 cell noCPT: qHTS for Inhibitors of human tyrosyl-DNA phosphodiesterase 1 (TDP1): qHTS in cells in absence of CPT. DT40 Tdp1-/- hTDP1 cells, no CPT, ATP luminescence, 48 h. Potency, µM (doses to about 46.2 µM), actives largely listed as inhibitors. 15% of 420,000 active. AID 686978, 2013; further: nearly all actives have a fitted effect of over 55% in size
#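 Camptothecin absent (DMSO only). Human TDP1-complemented DT40 knockout cells, 400 cells/well, 37 °C for minimum 48 hr; ATP measured via CellTiter-Glo, 30 min dark incubation, luminescence.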
# Giardia kill: Small Molecules that selectively kill Giardia lamblia: qHTS. Giardia lamblia trophozoite viability. activity change, % at 7.66 µM, hits read low. 0.15% of 340,000 active. AID 540267, 2011; in the data active means activity change below about -80%; inconclusive means between about -30% and that limit;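 further: parasites exposed to compound for two days anaerobically before the ATP read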
#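 Compounds were tested on trophozoites seeded at 100 cells/well and held 48 hrs at 37 deg C anaerobically. An ATP-based luminescent kit measured the remaining live cells.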
# TDP1 cell CPT: qHTS for Inhibitors of human tyrosyl-DNA phosphodiesterase 1 (TDP1): qHTS in cells in presence of CPT. chicken DT40 Tdp1-/-;hTDP1 cells + 20 nM CPT, ATP luminescence, 48 h. Potency, µM (doses to about 46.2 µM), actives largely listed as inhibitors. 12% of 420,000 active; further: nearly all actives have a fitted effect of over 55% in size
#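 Chicken DT40 Tdp1-/- cells complemented with human TDP1, 400 cells/well, exposed to compounds plus 20 nM camptothecin for at least 48 h at 37 C; viability read as ATP content by CellTiter-Glo luminescence.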
# IL-1B inflam inh: qHTS for Inhibitors of Inflammasome Signaling: IL-1-beta AlphaLISA Primary Screen; THP-1 LPS/ATP IL-1B secretion, AlphaLISA, 16 h; stronger effect = lower value; activity change, % at 57.5 µM; 4.7% of 360,000 active; in the data active means activity change below about -50%; inconclusive means mostly about -30% to -49%
#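 THP-1 cells pretreated 1 hr with compounds (up to 57.5 uM final), then stimulated with LPS (250 ng/mL final) plus ATP (1.25 mM final); secreted IL-1B measured by AlphaLISA after 16 hr, decreased signal indicating inhibition.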
# ELG1 repair inh: qHTS screen for small molecules that inhibit ELG1-dependent DNA repair in human embryonic kidney (HEK293T) cells expressing luciferase-tagged ELG1 | HEK293T ELG1-luciferase reporter, luminescence, 16 h; DNA damage induced by 5-fluorouridine | Potency, µM (highest dose often 46.1 µM), hits mostly inhibitors | 2.3% of 330,000 active | AID 504467, 2011; further: nearly all actives have a fitted effect of over 55% in size
#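 DMSO vehicle served as the neutral condition. Each well held 2,000 cells given 5-fluorouridine plus compound; after 16 hr at 37 °C/5% CO2, ONE-Glo was added and luciferase measured 30 min later.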
# TDP1 inh: qHTS Assay for Inhibitors of Tyrosyl-DNA Phosphodiesterase (TDP1). Tyrosyl-DNA phosphodiesterase 1 (Homo sapiens), Q9NUW8. recombinant TDP1, AlphaScreen DNA substrate cleavage. Potency, µM (titrated, usually from 130 µM), hits mostly inhibitors. 0.28% of 350,000 active. AID 485290, 2010; further: nearly all actives have a fitted effect of over 40% in size
# Target sequence (Q9NUW8 whole entry, looked up): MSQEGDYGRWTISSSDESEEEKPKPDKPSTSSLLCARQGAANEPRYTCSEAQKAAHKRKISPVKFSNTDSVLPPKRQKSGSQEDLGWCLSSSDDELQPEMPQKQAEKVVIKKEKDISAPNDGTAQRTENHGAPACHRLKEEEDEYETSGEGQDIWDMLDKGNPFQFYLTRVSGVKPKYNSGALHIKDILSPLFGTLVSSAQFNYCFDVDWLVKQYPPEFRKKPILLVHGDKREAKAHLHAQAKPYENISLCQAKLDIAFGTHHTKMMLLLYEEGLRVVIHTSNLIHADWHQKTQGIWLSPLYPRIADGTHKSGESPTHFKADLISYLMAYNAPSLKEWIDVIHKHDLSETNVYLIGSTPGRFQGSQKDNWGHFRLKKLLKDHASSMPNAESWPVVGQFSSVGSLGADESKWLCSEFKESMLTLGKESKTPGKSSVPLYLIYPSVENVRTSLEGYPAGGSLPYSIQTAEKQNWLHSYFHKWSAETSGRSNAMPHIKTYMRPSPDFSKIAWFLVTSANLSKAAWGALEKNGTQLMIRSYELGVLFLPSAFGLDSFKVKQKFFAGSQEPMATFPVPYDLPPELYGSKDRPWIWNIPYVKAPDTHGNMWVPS
#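 Steps: enzyme plus compound, 15 min RT; add biotin/phosphotyrosine-FITC oligonucleotide (15 nM final), react 5 min; add donor/acceptor beads (10 ug/ml final), 10 min; read AlphaScreen. Tdp1 at 1 nM final.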
# A number is an active result; . = inactive; ? = inconclusive; / = no result shown; [ ] = remark or other dose. Shown are actives, neighbours in structure and some others; about 19% of the full set was active somewhere. Unless noted, the call rests on the fitted dose curve; in most records, active means well fitted curve in the direction sought with a large enough effect; inconclusive means small, poorly fitted or top-dose-only effect, or another doubt; inactive means no such curve, though single readings can be large; an effect the other way counts as inactive or inconclusive.
SMILES,TDP1 cell noCPT,Giardia kill,TDP1 cell CPT,IL-1B inflam inh,ELG1 repair inh,TDP1 inh
CCCCC/C=C\C/C=C\C/C=C\CCCCC(=O)NCCCC(=O)O,/,/,/,/,/,.
Cc1ccc(/C=C2/CNC/C(=C\c3ccc(C)cc3)C2=O)cc1,/,/,/,/,/,.
O=[N+]([O-])c1ccc(S(=O)(=O)N2CCN(c3nc(-c4cccs4)nc4ccccc34)CC2)cc1,.,.,.,/,/,.
Cc1ccc2[nH]c(=O)c(CN(Cc3ccccc3)C(=S)NCCCN(C)C)cc2c1,?,.,?,-87,?,.
CC1=NN(C(=O)c2ccc(Cn3nc(C)cc3C)o2)C(O)(C(F)(F)F)C1 (stereo not given),2.5µM,.,1.3µM,.,.,.
COCCN1CCN(C(=O)c2cnn(-c3nccc(-c4ccco4)n3)c2C(C)C)CC1,.,/,.[9.04 µM],/,/,/
CCOc1ccc2nc(S(=O)(=O)NC(=O)C3(C)CCN3C(=O)c3c(C)noc3C)sc2c1 (stereo not given),.,/,.,.,/,/
Cc1[nH]nc2c1C1(C(=O)N(Cc3ccc(Cl)cc3)c3ccccc31)C(C#N)=C(N)O2 (stereo not given),26µM,.,23µM,.,.,.
COC(=O)[C@H](CC(C)C)NC(=O)Cn1cnc2c(SC)nc(N)nc21,.,.,.,.,.,.
Cc1cccc2sc(NC(=O)CCn3cccc3)nc12,.,.,.,-52,.,.
N#Cc1cc(-c2ccccc2)cnc1Sc1ccccc1,.,.,.,.,?,.
COc1cc(-c2cc(NC=O)c3ncc(-c4cccc(C(F)(F)F)c4)n3c2)cc(OC)c1OC,10µM,/,8.2µM,.,/,/
CC(C)Cc1nc2oc3c(NCc4cccnc4)ncnc3c2c2c1CCC2,.,.,.,.,?,.
CCOc1ccc(-c2cc(CCCC(=O)NCCc3cc(OC)c(OC)c(OC)c3)no2)cc1,?,/,?,/,/,.
O=C(NCc1ccc(Cl)cc1)c1ccc2ccccc2n1,.,.,.,.,?,.
COc1ccc(NC(=O)c2oc3ccccc3c2NC(=O)c2ccc3c(c2)OCO3)cc1,?,.,?,/,9.2µM,.
CCOc1ccccc1C(=O)N[C@H](C(=O)OCC(=O)Nc1nnc(-c2ccccc2)o1)C(C)C,.,.,.,.,/,/
CS(=O)(=O)N(CC(=O)Nc1ccc(Br)cc1)C1CCCCC1,23.1µM,.,?,.,.,/
Cc1cccc(NC(=S)N/N=C/c2c[nH]c3ccccc23)c1,2.59µM,.,2.59µM,.,.,.
CCc1ccc(NC(=O)Cn2cc(S(=O)(=O)c3ccc(F)cc3)c(=O)c3cc(OC)ccc32)cc1,?,/,?,/,/,.
Oc1ccc(Cl)cc1C=Nc1ccc(Br)cc1,.,.,.,.,.,.
CCCCOc1cccc(C(=O)NNC(=S)NC2CCCCC2)c1,16.4µM,.,?,.,?,.
Fc1ccc(C2=NC(c3cccc(C(F)(F)F)c3)=Nc3ccccc3N2)cc1,18µM,/,?,/,/,.
COC(=O)c1sccc1NC(=O)CN(C)NS(=O)(=O)c1ccc(F)cc1,?,.,18µM,.,.,.
COC(=O)c1ccc(COn2nnc3ccccc32)cc1,.,.,.,.,?,.
SMILES,TDP1 cell noCPT,Giardia kill,TDP1 cell CPT,IL-1B inflam inh,ELG1 repair inh,TDP1 inh
Clc1ccc(CSc2nnc(NC3=NCCCCC3)s2)cc1,10.3µM,.,?,.,.,.
CN(CCOc1cccc(C(F)(F)F)c1)Cc1ccccc1,?,.,?,.,.,.
CN(CCCC1CCCC1)C(=O)c1cc(COc2ccc(F)c(F)c2)on1,.,.,?,.,.,/
Cc1cccc(N(C)C(=O)C2CCCN2S(=O)(=O)c2cccc3nsnc23)c1 (stereo not given),.,.,.,?,.,.
CCC(C)c1ccc(S(=O)(=O)N2CCN(C(C)C(=O)NC3CCCC3)CC2)cc1 (stereo not given),?,.,14.6µM,.,?,.
Cc1ccc(NC(=O)c2cncc(Br)c2)cc1S(=O)(=O)N(C)C,14.6µM,.,?,.,?,.
